Activity calls are given as the source filed them. Rule for the calls: active = hit-call score of the fitted dose curve at least 0.9, where 1 is the maximum; inactive = score below 0.9.
read-out: Monocyte Chemoattractant Protein-1 (MCP1), CCL2 (gene 6347); experiment: BSK_SAg_MCP1: BioMAP Diversity Plus: SAg Assay for Monocyte Chemoattractant Protein-1 (MCP1) Biomarker Activity (AID 2283090); conditions: primary human HUVEC with PBMC; actives raise or lower the signal
Procedure: BSK_SAg is a cell-based, multiplexed-readout assay that uses umbilical vein endothelium and peripheral blood mononuclear cells, a human vascular primary cell co-culture, with measurements taken at 24 hours after chemical dosing in a 96-well plate.BSK_SAg_MCP1 is an assay component measured in the BSK_SAg assay. It measures MCP-1 antibody related to regulation of gene expression using ELISA technology.Data from the assay component BSK_SAg_MCP1 was analyzed into 1 assay endpoint. This assay endpoint, BSK_SAg_MCP1, was analyzed with bidirectional fitting relative to DMSO as the negative control and baseline of activity. Using a type of binding reporter, gain or loss-of-signal activity can be used to understand changes in the signaling as they relate to the gene CCL2. Furthermore, this assay endpoint can be referred to as a primary readout, because this assay has produced multiple assay endpoints where this one serves a signaling function. To generalize the intended target to other relatable targets, this assay endpoint is annotated to the cytokine intended target family, where the subfamily is chemotactic factor.
The levels of cell surface (or secreted, indicated by the prefix "s") biomarker endpoints were measured by ELISA. Overt cytotoxicity to cells in confluent adherent cultures (all systems other than the BT system) was assessed by measuring total protein levels using sulforhodamine B (SRB) staining in parallel cultures at the time of biomarker measurements, indicated as SRB endpoints. For proliferation assays for adherent cell types, individual cell types are cultured at sub-confluence and relative cell numbers quantified by SRB staining at time points optimized for each system (48 h: 3C and CASM3C systems; 72 h: BT and HDF3CGF systems; 96 h: SAg system). SRB was performed by staining cells with 0.1% SRB after fixation with 10% TCA and reading wells at 560 nm.Viability and proliferation of PBMC (T cells) was quantified by Alamar Blue reduction for the SAg and BT systems. For PBMC viability (referred to as PBMC Cytotoxicity within the assay endpoint names), cells were plated (75,000/well in a 96-well plate) and then chemical samples added for 1 h before addition of activators, SEB and TSST-1 (20 ng/mL final concentration each). Cells were incubated for 90 h. Then, Alamar Blue (20 uL/well) (Invitrogen, Cat DAL1100) was added for 6 h, and the plates were read with a fluorescence microplate reader at 546/580 nm (excitation/emission). For PBMC proliferation, cells were plated and activated as above but incubated for only 16 h prior to addition of Alamar Blue. Plates were read after 6 h.

SMILES | outcome | AC50
O=C1c2ccccc2C(=O)N1CCc1noc(-c2ccc(CN3CCCCCC3)s2)n1 | inactive | –
O=C(O)Cn1c(=O)n(Cc2ccc(Br)cc2F)c(=O)c2ccc(Cl)cc21 | inactive | –
CCCCCCCCCCCC[N+](C)(C)C | – | 18.4 µM (active)
CCN(Cc1cccc(S(=O)(=O)O)c1)c1ccc(C(=C2C=CC(=[N+](CC)Cc3cccc(S(=O)(=O)O)c3)C=C2)c2ccccc2S(=O)(=O)[O-])cc1 | inactive | –
Oc1ccccc1 | inactive | –
c1ccc2n[nH]nc2c1 | inactive | –
Cc1ccc(C(C)C)cc1 | inactive | –
CN1C(=O)N(c2ccccc2Br)Cc2cnc(Nc3ccc4c(c3)OCC(CO)O4)nc21 (stereo not given) | – | 1.9 µM (active)
OC12N=C(c3ccccc3)SC1Cc1cc(Cl)ccc12 (stereo not given) | inactive | –
Cc1cccc2ccccc12 | inactive | –
CC[C@H](NC(=O)c1cc(F)ccc1NS(=O)(=O)c1cccc2cccnc12)c1ccccc1 | – | 5.84 µM (active)
O=C(O)Cc1cc(I)c(Oc2ccc(O)c(I)c2)c(I)c1 | inactive | –
C[C@]12CC[C@@H]3c4ccc(O)cc4CC[C@H]3[C@@H]1CC[C@H]2O | – | 15.4 µM (active)
COCC(C)OCC(C)OCC(C)O (stereo not given) | inactive | –
Clc1ccccc1C(c1ccccc1)(c1ccccc1)n1ccnc1 | – | 26.1 µM (active)
CC/C(=C(/CC)c1ccc(O)cc1)c1ccc(O)cc1 | – | 21.6 µM (active)
CCCCCCCCOc1ccc(C(=O)c2ccccc2)c(O)c1 | inactive | –
COc1cc(C(=O)NC2CCN(C)CC2)ccc1Nc1ncc2c(n1)N(C1CCCC1)CC(F)(F)C(=O)N2C | – | 13.9 µM (active)
CCCCCc1ccc(N)cc1 | inactive | –
c1ccc2ccccc2c1 | inactive | –

SMILES | outcome | AC50
O=C(Nc1ccc(Cl)cc1)Nc1ccc(Cl)c(Cl)c1 | – | 3.32 µM (active)
C[C@]12CC[C@@H]3c4ccc(O)cc4CC[C@H]3[C@@H]1CCC2=O | inactive | –
CC1=CC(=O)/C(=C(/C)O)C(=O)O1 | inactive | –
CC(C)(O)c1ccc(CNC(=O)c2cccnc2Oc2ccc3nonc3c2)cc1 | inactive | –
Cc1cc(F)ccc1-c1cc(N2CC[C@@H](O)[C@H]2CO)ncc1N(C)C(=O)C(C)(C)c1cc(C(F)(F)F)cc(C(F)(F)F)c1 | – | 10.3 µM (active)
CN(C)C(=O)C1(N2CCCCC2)CCN(CC[C@@]2(c3ccc(Cl)c(Cl)c3)CN(C(=O)c3ccccc3)CCO2)CC1 | – | 22.2 µM (active)
Cc1ccc2oc(CN(Cc3ccccc3)C(=O)Nc3c(F)cc(F)cc3F)c(-c3ccc(Cl)cc3)c2c1 | inactive | –
NCc1cccc(C2CCN(C(=O)c3ccc(C#Cc4ccccc4F)o3)CC2)c1 | – | 28 µM (active)
CN1C(=O)CC[C@H]1c1cccnc1 | inactive | –
CCCCCCCCOC(=O)c1cc(O)c(O)c(O)c1 | – | 20 µM (active)
CC[C@@H]1C[C@H](N(Cc2cc(C(F)(F)F)cc(C(F)(F)F)c2)C(C)=O)c2cc(C(F)(F)F)ccc2N1C(=O)OC(C)C | inactive | –
CCCOC(=O)c1cc(O)c(O)c(O)c1 | – | 29 µM (active)
CC(C)(c1cc(Br)c(O)c(Br)c1)c1cc(Br)c(O)c(Br)c1 | – | 29 µM (active)
Cc1cn([C@H]2C[C@H](N=[N+]=[N-])[C@@H](CO)O2)c(=O)[nH]c1=O | inactive | –
CCN(CC)C(=O)c1cc(S(=O)(=O)Cc2ccccc2)c(N2CCC(c3ccccc3)CC2)cc1N(CC)CCN(C)C | – | 11.8 µM (active)
CCO[Si](CCCNC(N)=O)(OCC)OCC | inactive | –
CN(C)c1ccc(C(=C2C=CC(=[N+](C)C)C=C2)c2ccc(N(C)C)cc2)cc1 | – | 0.325 µM (active)
CC1(C)NC(=O)N(c2ccc([N+](=O)[O-])c(C(F)(F)F)c2)C1=O | inactive | –
CCN(Cc1cccnc1)C(=O)c1cccc(Cl)c1[C@]1(C)C(=O)N(Cc2ccc(OC)cc2OC)c2ccc(Cl)cc21 | – | 5.36 µM (active)
CO[C@H]1/C=C/O[C@@]2(C)Oc3c(C)c(O)c4c(O)c(c(/C=N/N5CCN(C)CC5)c(O)c4c3C2=O)NC(=O)/C(C)=C\C=C\[C@H](C)[C@H](O)[C@@H](C)[C@@H](O)[C@@H](C)[C@H](OC(C)=O)[C@@H]1C | inactive | –

Source: PubChem BioAssay (EPA / NIEHS)
